# PLCg1 inh: PLC-gamma1 enzyme inhibitors, primary screen, biochemical, fluorescence, purified enzyme; 1-phosphatidylinositol 4,5-bisphosphate phosphodiesterase gamma-1 (Homo sapiens), P19174; fluorogenic substrate; AID 720700, 2013; 370,000 compounds, 0.84% hits; inhibition, % at 12.2 µM; in the data active means inhibition above about 9.5%
# ADAM17 inh: ADAM17 inhibitors, primary screen, biochemical, QFRET; Disintegrin and metalloproteinase domain-containing protein 17 (Homo sapiens), P78536; recombinant ADAM17, EDANS/DABCYL FRET peptide cleavage; inhibition, % at 6.95 µM; 370,000 compounds, 0.83% hits;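 active means inhibition above the mean of compounds lying between control limits plus 3 SD, set per campaign, cut at about 8.5% in these data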;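 further: 0% = DMSO-only wells as the low control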
# PLCb3 inh: human PLC-beta3 inhibitors, primary screen, biochemical, fluorescence; 1-phosphatidylinositol 4,5-bisphosphate phosphodiesterase beta-3 (Homo sapiens), Q01970; Purified PLC-beta3, fluorogenic substrate; inhibition, % at 12.2 µM; 370,000 compounds, 0.18% hits; AID 720704, 2013;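 further: 0% = median of compound wells on plate and 100% = full blocker control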
# KLK7 zymogen act: proKLK7 zymogen activators, primary screen, biochemical, fluorescence intensity | activation, % at 7 µM | purified proKLK7, EDANS-DABCYL substrate fluorescence; 100% is mature enzyme control, 0% vehicle | AID 652039, 2013 | Kallikrein-7 (Homo sapiens), P49862 | 370,000 compounds, 0.9% hits;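 active means activation above the mean of all tested compounds plus 3 SD, computed per campaign excluding outliers beyond control limits, cut at about 13% in these data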
# ADAM10 inh: human ADAM10 inhibitors, primary screen, biochemical, QFRET, HTS. Disintegrin and metalloproteinase domain-containing protein 10 (Homo sapiens), O14672. recombinant ADAM10, EDANS/DABCYL FRET peptide cleavage, 3 h. inhibition, % at 7 µM. 370,000 compounds, 0.62% hits. AID 720582, 2013;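 active means inhibition above a per-campaign cutoff equal to the mean of compounds falling between control-based bounds plus 3 SD, cut at about 20% in these data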;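 further: 0% = DMSO wells while the 100% control is not disclosed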
# PLCg1 ctr: PLC-gamma1 enzyme inhibitors, counter-screen for PLC-beta3 inhibitor project, biochemical, fluorescence; AID 743258, 2014; purified PLC-gamma1, fluorogenic substrate; 3,300 compounds, 3.1% hits; shares compounds with PLCg1 inh; inhibition, % at 12.3 µM; in the data active means inhibition above about 9.5%
# PLCb3 confirm: PLC-beta3 inhibitor confirmation, biochemical, fluorescence, purified enzyme | fluorogenic substrate fluorescence | 3,300 compounds, 1% hits | inhibition, % at 12.3 µM | shares compounds with PLCg1 inh
# * marks the source's active call; other numbers are inactive results; i = inactive; . = no result shown. Only some compounds are listed: those with a hit (about 2.9% of all), similar ones and a draw of the others. Unless noted, no stated cut-off is given here; in the data, active means inhibition above about 11%; inactive means the rest.
SMILES,PLCg1 inh,ADAM17 inh,PLCb3 inh,KLK7 zymogen act,ADAM10 inh,PLCg1 ctr,PLCb3 confirm
CCOC(=O)N1CCN(S(=O)(=O)N2CCCC(C(=O)NCCc3ccc(OCC)c(OCC)c3)C2)CC1 (stereo not given),11.6*,-1.0,2.0,-0.4,9.5,-4.3,-5.5
COc1cccc(CNc2nc3cc(-c4cccc(Cl)c4)sc3c(=O)n2C)c1,-1.2,-4.5,-0.4,-1.4,-5.4,.,.
CCOC(=O)c1ccc(NC(=O)N2CCN(C(=O)c3ccco3)CC2)cc1,1.3,1.5,5.2,-0.3,0.2,.,.
Cc1c(NC(=S)N/N=C/C=C/c2ccc([N+](=O)[O-])cc2)c(=O)n(-c2ccccc2)n1C,12.1*,6.7,3.5,-0.4,18.0,11.0*,5.0
C=CCNc1nc(Cl)nc(Nc2ccccc2)n1,10.8*,3.5,-2.6,-0.1,8.3,3.4,4.7
COc1cccc(CCNC(=O)C2CCC(=O)N(Cc3cccc(OC)c3)C2)c1 (stereo not given),2.2,-0.5,-2.5,-0.7,2.8,.,.
CCc1ccccc1NC(=O)CN(C)C(=O)COC(=O)c1cccnc1Cl,10.5*,7.0,-1.0,-0.5,-7.8,-5.7,-0.2
C#CCNC(=O)C[C@H]1C[C@@]2(C(=O)OC)C(=C[C@H](COCc3ccccc3)O[C@@H]2C)N(Cc2ccccc2)C1=O,0.9,-2.9,3.5,0.8,-0.9,.,.
CCc1nnc(N/N=C/c2c(F)cccc2Cl)n1N,14.5*,3.1,3.5,-0.7,4.9,-8.6,-3.8
Cc1ccc(NC(=O)CSc2nnnn2C2CCCC2)cc1S(=O)(=O)N1CCOCC1,1.6,-1.0,-1.2,0.0,-2.2,.,.
CNC(=O)C(=O)Nc1c(C)cc(C)cc1C,6.7,6.9,12.3*,-0.5,9.6,-7.3,-5.5
CCCC(=O)N1CCC[C@]2(CC[C@@H](CCC(=O)N(CC)CC)O2)C1,1.7,-0.7,2.6,0.0,-2.3,.,.
COc1cc(NC(=O)CCc2nc(-c3cccs3)no2)cc(OC)c1OC,0.3,-7.8,-0.6,0.3,-1.8,.,.
CCN(CC)CCNC(=O)c1ccc(NC(=O)c2ccc(S(=O)(=O)N(C)c3ccccc3OC)cc2)cc1,0.2,-7.5,-8.8,0.8,-9.8,.,.
CN(C(=O)COC(=O)c1ccc2ccccc2n1)C1CCCCC1,10.4*,6.3,4.3,0.2,-12.5,-5.4,-0.9
CN1c2ccccc2-c2nc3ccccc3n2C1c1ccncc1 (stereo not given),-59.8,-53.0,-76.5,1.0,-138.8,.,.
Nc1ncnc2c1ncn2C1O[C@H](CO)[C@@H](O)[C@@H]1O (stereo not given in full),-0.8,-3.6,2.0,-0.2,4.8,.,.
COc1ccc(NC(=O)CCCCCN2C(=O)CCC2=O)cc1Cl,-1.1,-2.0,4.9,1.2,5.0,.,.
NS(=O)(=O)c1ccc(N/N=C/c2ccc[nH]2)c([N+](=O)[O-])c1,11.6*,5.4,3.0,0.2,6.5,2.2,7.3
O=C(CSc1nc2ncccc2[nH]1)N1CCOCC1,0.8,-2.8,3.1,-0.3,-11.0,.,.
Cc1ccccc1NC(=O)Cc1nc(COC(=O)c2cc([N+](=O)[O-])ccc2NCCO)cs1,10.1*,5.3,6.3,0.0,12.1,-4.8,-4.6
Cc1cc(C)cc(Cn2c3ccc(NC(=S)NC4CCCCC4)cc3c(=O)n2C)c1,-319.8,-221.7,-447.0,-21.6,i,.,.
CCOC(=O)c1c[nH]n(-c2ccccc2)c1=O,1.8,-0.9,-6.6,-0.2,4.6,.,.
CCCCCn1nnnc1C1(C)Cn2nccc2C(=O)N1Cc1ccco1 (stereo not given),-0.2,-7.0,2.5,0.5,-3.3,.,.
CCOC(=O)N/N=C/c1ccc(Oc2ccccc2)cc1,9.6*,-4.4,9.1,0.4,-5.7,6.3,10.2
COc1ccc(N(CC(=O)Nc2cc(Cl)ccc2C)S(=O)(=O)c2c(C)n[nH]c2C)cc1,12.9*,3.0,-2.7,-1.1,15.5,2.5,3.8
